± gives the uncertainty stated by the source.
tested on: U87; experiment: cell viability relative to vehicle control; higher = less growth inhibition (less active); details: 10 µM; 72 h
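Note: viable cell number estimated from Alamar Blue fluorescence read at 560/90, part of a single-dose primary screen of an FDA-approved drug library.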

| Compound | cell viability |
| --- | --- |
| Cc1ncc([N+](=O)[O-])n1CC(O)CCl (configuration not stated) | 91.08 ± 0.44% |
| CC(=O)Oc1ccccc1C(=O)Nc1ncc([N+](=O)[O-])s1 | 103 ± 2.3% |
| CN1[C@@H](CC(=O)c2ccccc2)CCC[C@H]1C[C@H](O)c1ccccc1 | 98.58 ± 0.82% |
| CC(C(=O)O)c1ccc(-c2ccccc2)c(F)c1 (configuration not stated) [Flurbiprofen] | 105 ± 12% |
| O=C(O)C[C@H](O)C[C@H](O)/C=C/c1c(C2CC2)nc2ccccc2c1-c1ccc(F)cc1 | 28.6 ± 3.1% |
| Cn1nnc2c(C(N)=O)ncn2c1=O | 106 ± 1.3% |
| CN(C)CCC=C1c2ccccc2COc2ccccc21 [Doxepin] | 101.6 ± 0.79% |
| CC(C)OC(=O)CCC/C=C\C[C@@H]1[C@@H](CC[C@@H](O)CCc2ccccc2)[C@H](O)C[C@@H]1O | 106 ± 4.2% |
| COc1ccc(C2CNC(=O)C2)cc1OC1CCCC1 (configuration not stated) | 99.3 ± 1.2% |
| c1cnc(N2CCN(Cc3ccc4c(c3)OCO4)CC2)nc1 [Piribedil] | 108.4 ± 0.77% |
| C[C@H]1COc2c(N3CCN(C)CC3)c(F)cc3c(=O)c(C(=O)O)cn1c23 | 102.8 ± 0.96% |
| c1ccc(-c2ccc(C(c3ccccc3)n3ccnc3)cc2)cc1 (configuration not stated) | 101 ± 1.2% |
| CNC(=C[N+](=O)[O-])NCCSCc1csc(CN(C)C)n1 | 99.1 ± 1.3% |
| NC(=O)c1cccnc1 | 104.5 ± 1% |
| COCC1=C(C(=O)OC(C)OC(=O)OC(C)C)N2C(=O)[C@@H](NC(=O)/C(=N\OC)c3csc(N)n3)[C@H]2SC1 (some centres not stated) | 106 ± 1.6% |
| CC(Cc1ccccc1)(NC(=O)CN)c1ccccc1 (racemic) | 93.1 ± 3.1% |
| N[C@@H](C(=O)N[C@@H]1C(=O)N2C(C(=O)O)=C(Cl)CS[C@H]12)c1ccccc1 | 104 ± 1.2% |
